Measurements as given in PubChem BioAssay AID1345083 (National Center for Advancing Translational Sciences (NCATS), 2018).
The whole screen tested about 94,000 compounds, of which about 6,200 (6.6%) were called active. Where a call stands in place of a potency, no number is given. Inconclusive results (about 31%) are left out. Calls come from the whole dose curve; as a rule, active = well fitted inhibition curve with a large enough effect; inconclusive = small, poorly fitted or top-dose-only effect; inactive = flat fitted curve, though single readings scatter. This excerpt belongs to a sample that is enriched for actives.
Potency is the fitted concentration of half-maximal effect.

Test: Cytotoxic Profiling in HEK 293 Cell Line of Diverse Libraries Using Quantitative High-Throughput Screening; note: nearly all actives have a fitted effect of over 60% in size
Conditions: HEK 293 viability, ATP luminescence (CellTiter-Glo), 48-72 h; series mostly up to 115 µM
How it was run: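 qHTS cytotoxicity; HEK 293, 250 cells/well; compound pinned; 48 or 72 hr, 37 degree Celsius, 5% CO2, 95% humidity; CellTiter-Glo, 10 min RT; luminescence (ATP).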
In the case of `O=C(CCn1cccn1)N[C@@H]1CN(Cc2ccccc2)C[C@H]1CO`, the Potency was “inactive”.
In the case of `CC(=O)N1CC(CO)C2(CCN(C(=O)c3ccccc3Cl)CC2)C1` (stereo unspecified), the Potency was “inactive”.
For `Cc1noc(C)c1S(=O)(=O)N[C@@H]1C[C@H](Cn2cc(C3CC3)nn2)[C@@H](O)[C@H]1O`, the Potency was “inactive”.
In the case of `NCc1ccccc1-c1ccc(F)cc1`, the Potency was “inactive”.
For `Cc1nn(-c2ccccc2)c2c1C(C(C)C)N(C1CCN(C(=O)c3ccc(Cl)nc3)CC1)C2=O` (stereo unspecified), the Potency was “inactive”.
For `O=C(c1cccnc1)N1CCC(c2nnc(Cn3cccn3)n2C2CC2)CC1`, the Potency was “inactive”.
In the case of `CCOC(=O)N1CCC(N2CCN(Cc3ccccc3F)C(CCO)C2)CC1` (stereo unspecified), the Potency was “inactive”.
For `COc1cccc(C(=O)N2CCN(c3nccc(Nc4ccccc4OC)n3)CC2)c1`, the Potency was “inactive”.
In the case of `CCN(CC)C1CCOC2(CCN(C(=O)c3ccncc3)CC2)C1` (stereo unspecified), the Potency was “inactive”.
For `O=C1CCCCC(CNC(=O)c2cccc(F)c2)N1` (stereo unspecified), the Potency was “inactive”.
In the case of `COc1ccc2[nH]c3c(c2c1)CCNC31CCN(C(=O)Cn2ccnc2)CC1`, the Potency was “inactive”.
With `COc1ccc(-c2nc(C3CC3)nc3c2CCN([S+](=O)([O-])c2ccccc2)CC3)cc1` the Potency was “inactive”.
For `O=C([C@@H]1C[C@H](Oc2cccnc2)CN1C(=O)Cc1cccc(F)c1)N1CCCC1`, the Potency was “inactive”.
With `CCN1c2cc(C(=O)Nc3ccc(F)c(Cl)c3)ccc2C(=O)N2CCCCC21` (stereo unspecified) the Potency was 39.8 µM (active).
With `Cc1ccccc1CNC(=O)C1CCCN(Cc2cccnc2)CCC(=O)NCC1` (stereo unspecified) the Potency was “inactive”.
With `CNC(=O)[C@@H]1CN(C(=O)c2ccc(F)c(Cl)c2)C[C@H]1CO` the Potency was “inactive”.
With `O=C(CC1CCCCC1)Nc1ccc(-c2nnc3n2CCCC3)cc1` the Potency was “inactive”.
For `COc1ccc(CN2CCC3(CC2)CC(=O)c2ccc(Cl)cc2O3)cc1`, the Potency was 39.8 µM (active).
With `CCn1cc(C(=O)N2C[C@@H](COCC3CC3)[C@H](c3ccccn3)C2)cn1` the Potency was “inactive”.
With `Cn1nc(C(=O)N2CCC(N3C(=O)C(O)C34CCCCC4)CC2)c2ccccc21` (stereo unspecified) the Potency was “inactive”.
With `CC1(C)[C@H](Cc2cc(CC3CCCCC3)on2)C[C@@H]1NC(=O)C1CCC1` the Potency was 35.5 µM (active).
In the case of `Cc1ccc(NC(=O)[C@@H]2CNC[C@H](C(=O)NCc3ccccn3)C2)cn1`, the Potency was “inactive”.
For `O=c1n(CCN2CCN([S+](=O)([O-])c3cccs3)CC2)nc2n1CCCC2`, the Potency was “inactive”.
In the case of `COc1cccc(C(=O)N2CCC(N3C(=O)c4c(c(C)nn4-c4ccccc4)C3C)C2)c1` (stereo unspecified), the Potency was 35.5 µM (active).
For `COc1ccc(OC)c(NC(=O)c2cc3n(n2)CC(c2ccc(Cl)cc2)OC3)c1` (stereo unspecified), the Potency was “inactive”.
With `COc1ccccc1CN1CC[C@H](CNC(C)=O)[C@H](N(C)C)C1` the Potency was “inactive”.
For `Cc1cc(C)n(-c2ccc(NC(=O)CC[C@H]3NC(=O)c4ccccc4NC3=O)cc2)n1`, the Potency was “inactive”.
With `COc1ccc(-c2[nH]ncc2CN2CCCC(C(=O)NCc3ccccc3)CCNC(=O)CC2)cc1` (stereo unspecified) the Potency was “inactive”.
For `COCCn1c(C)nnc1-c1cc(-c2cccc(F)c2)ccn1`, the Potency was “inactive”.
With `Cc1nc(N2CCC(C(=O)NCc3ccc(C(C)C)cc3)CC2)cc(C(F)(F)F)n1` the Potency was 31.6 µM (active).
In the case of `O=C(NCCNC(=O)c1ccccc1F)c1ccc(-c2cccc(C(F)(F)F)c2)cc1`, the Potency was “inactive”.
For `CC1=C[C@@H](CNC(C)C)[C@H](C(C)C)C[C@H]1Cc1nnc(-c2ccc(C)cc2)o1`, the Potency was 70.8 µM (active).
In the case of `CC1(C(=O)O)CCN(C(=O)C2CCCC2)CC1`, the Potency was “inactive”.
With `CN(C)C(=O)c1nc(-c2cccnc2)c2ccccn12` the Potency was “inactive”.
For `CN(Cc1cccn1C)Cc1ccnn1C`, the Potency was 100 µM (active).
In the case of `CC(=O)c1ccc(NC(=O)O[C@@H]2CO[C@H]3[C@@H]2OC[C@@H]3Nc2nccc(-c3ccco3)n2)cc1`, the Potency was 22.4 µM (active).
With `COc1ccc(C(=O)N2CC(c3nnc(-c4ccncc4)o3)C3(CCOCC3)C2)cn1` (stereo unspecified) the Potency was “inactive”.
With `COc1ccc2[nH]c(C(=O)N[C@@H]3CN(S(C)(=O)=O)C[C@H]3CN(C)C)cc2c1` the Potency was “inactive”.
In the case of `COC[C@@H]1CN(C(=O)Cn2cc(C)cn2)C[C@H]1c1ccccn1`, the Potency was “inactive”.
In the case of `O=C(C1CC1)N1CCC2(CC1)C(=O)NCN2Cc1ccc(Cl)cc1`, the Potency was “inactive”.
With `O=C1OCCN1C1CCN(S(=O)(=O)c2ccccc2)CC1` the Potency was “inactive”.
For `O=C(c1ccc2c(c1)N(C(=O)c1ccccc1)CC2)N1CCN(c2ccc(Cl)cc2)CC1`, the Potency was 31.6 µM (active).
With `Cc1ccc(CNC(=O)N2CCC3(CC2)CC(N(C2CC2)S(C)(=O)=O)CCO3)cc1` (stereo unspecified) the Potency was “inactive”.
In the case of `COc1ccc(C(=O)Nc2cccc(-c3nnc4n3CCCC4)c2)cc1`, the Potency was “inactive”.
In the case of `Cc1ccc(OCc2nc(C3CCN(C(=O)c4noc(C)c4CN4CCCCC4)CC3)no2)cc1`, the Potency was 31.6 µM (active).
With `O=C(C1NCCc2[nH]cnc21)N1CCc2nnc(-c3ccccc3)n2CC1` (stereo unspecified) the Potency was “inactive”.
For `O=C(c1cccc(Br)c1)N1CCN(C2CCN(Cc3ccccn3)C2=O)CC1` (stereo unspecified), the Potency was “inactive”.
In the case of `Cc1cccc(-c2cccc(CN3CCC(NC(=O)Nc4ccccc4)CC3)c2)c1`, the Potency was 22.4 µM (active).
For `O=C(C1CCC1)N1CCC(Oc2cccnc2)C1` (stereo unspecified), the Potency was “inactive”.
In the case of `O=C(O)c1cccc(-c2ccccn2)c1`, the Potency was “inactive”.
With `COc1cc(NC(=O)C2Cn3cccc3C(=O)N2)cc(OC)c1` (stereo unspecified) the Potency was “inactive”.
With `COCCn1c(C)cnc1CC1CCN(C(=O)c2ccc(OC)cc2OC)CC1` the Potency was “inactive”.
In the case of `COCCN1C(=O)c2cccn2CC1CNC(=O)c1ccccc1F` (stereo unspecified), the Potency was “inactive”.
In the case of `Fc1ccc(Cc2nc3nccc(-c4cc5ccccc5o4)n3n2)cc1`, the Potency was “inactive”.
For `CC(=O)N1CCC(N2CCC[C@H]2c2nc(-c3ccc(-c4cncnc4)nc3)no2)CC1`, the Potency was “inactive”.
With `COc1ccc(C(=O)N2CCC(n3cc(-c4nc(C(C)C)no4)nn3)CC2)cc1F` the Potency was “inactive”.
For `O=C(NCc1cccc(C(F)(F)F)c1)c1nn(CCOc2ccccc2)c2c1CNCC2`, the Potency was 28.2 µM (active).
For `CN(C)C(=O)C1CN(C(=O)c2ccccc2Cl)CC12CCOCC2` (stereo unspecified), the Potency was “inactive”.
For `COCC1(CNS(=O)(=O)c2ccc(F)cc2)C[C@@H](O)[C@@H](O)C1` (stereo partly specified), the Potency was “inactive”.
In the case of `COc1ccc(C(=O)N[C@@H]2CCC[C@@H]2C(=O)NCc2ccc3c(c2)OCO3)cc1`, the Potency was “inactive”.
With `CN1c2cc(C(=O)Nc3ccc(Cl)cc3)ccc2C(=O)N2CCCCCC21` (stereo unspecified) the Potency was 35.5 µM (active).
In the case of `COCCOCC(=O)N1CCC2(CC1)NCCc1c2[nH]c2ccccc12`, the Potency was “inactive”.
For `O=C(NC1CC1)[C@@H]1C[C@H](Oc2ccccc2)CN1C(=O)CN1CCCCCC1`, the Potency was “inactive”.
For `Cc1nc(N2CCC(NC(=O)c3cnccn3)CC2)cc(C(F)(F)F)n1`, the Potency was “inactive”.
For `CNC(=O)N1CCCC1c1nc(C2CN(C(=O)c3nccn3C)C2)no1` (stereo unspecified), the Potency was “inactive”.
With `Cc1ccc(CN2CCOCCNC(=O)CC2)o1` the Potency was “inactive”.
With `Cc1nc(-c2ccccc2OC2CN(S(=O)(=O)c3cn(C)cn3)C2)no1` the Potency was “inactive”.
For `Cc1ccc(C2Cn3nnc(C(=O)N4CCN(C(=O)COc5cccc(C)c5)CC4)c3CO2)cc1` (stereo unspecified), the Potency was “inactive”.
With `COCCNC(=O)c1ccc2nnc(-c3cccc(C(F)(F)F)c3)n2c1` the Potency was “inactive”.
In the case of `COc1ccc(-c2ccccc2CN)cc1`, the Potency was “inactive”.
For `CCOC(=O)C1(Cc2ccccc2F)CCCN(C(=O)CN2CCOC2=O)C1` (stereo unspecified), the Potency was “inactive”.
In the case of `COc1ccc(C(=O)N2CCc3n[nH]c(=O)n3CC2)cc1F`, the Potency was “inactive”.
With `c1ccc2c(CN3CCC[C@H]3c3nc(-c4ccnc(N5CCOCC5)c4)no3)c[nH]c2c1` the Potency was 89.1 µM (active).
In the case of `Cc1noc(C)c1[S+](=O)([O-])N1CCCC(c2nnc3n2C(C(=O)O)CC3)C1` (stereo unspecified), the Potency was “inactive”.
In the case of `CN1C(=O)C(CC(=O)NCc2ccccc2F)Sc2ncccc21` (stereo unspecified), the Potency was “inactive”.
With `COCC(=O)N1CCC(C(=O)N2CCCC(c3nc4ncccc4[nH]3)C2)CC1` (stereo unspecified) the Potency was “inactive”.
With `CNc1nc(C(=O)NCc2ccc3[nH]c(-c4ccc(F)cc4)c(C)c3c2)cs1` the Potency was 39.8 µM (active).
With `Cn1cc(CN2CCN(Cc3ccccc3)CC2)ccc1=O` the Potency was “inactive”.
For `COCCC(=O)NCC1Cn2cccc2C(=O)N1Cc1ccccc1` (stereo unspecified), the Potency was “inactive”.
With `COc1ccccc1-c1[nH]nc2ncc(C(=O)N3CCN(Cc4ccccc4)CC3)nc12` the Potency was 100 µM (active).
In the case of `N#Cc1ccc(CN2C[C@@H]3C[C@H]2C(=O)Nc2ccccc2O3)cc1`, the Potency was “inactive”.
With `CC(=O)N1CCC(NC[C@H]2O[C@H](Cc3cc(-c4cccc(O)c4)on3)CC[C@@H]2O)CC1` the Potency was “inactive”.
In the case of `O=C(C1CCCN(Cc2cccc(-c3ccc(F)cc3F)c2)C1)N1CCCCC1` (stereo unspecified), the Potency was 31.6 µM (active).
For `CC1=C[C@@H](CN2CCN(CCO)CC2)[C@H](C(C)C)C[C@H]1Cc1nnc(-c2ccc(C)cc2)o1`, the Potency was 31.6 µM (active).
With `COCCOCc1nc(C2CCCCN2C(=O)Nc2ccc(F)cc2F)no1` (stereo unspecified) the Potency was “inactive”.
For `CCCS(=O)(=O)N1Cc2c(ncn2Cc2ccc(Cl)cc2)C[C@H]1C(=O)OC`, the Potency was “inactive”.
With `CN(C)CCNC(=O)[C@H]1C[C@@](C)(C(=O)O)N(C)[C@H]1c1ccc(Cl)cc1` the Potency was “inactive”.
For `CC(C)Cc1ccc(CN2CCC3(CC2)Cc2ccccc2CNC3=O)cc1`, the Potency was 22.4 µM (active).
For `CC(C)(C)c1csc(NC(=O)c2ccc3c(c2)OCCN(C2CCC2)C3)n1`, the Potency was 50.1 µM (active).
With `Cc1ccccc1C(=O)N1C(C(=O)NCC2CCCO2)COC12CCN(C(=O)c1cccs1)CC2` (stereo unspecified) the Potency was “inactive”.
For `Cc1cccc(-c2noc([C@@H]3Cc4nc[nH]c4CN3C(=O)Nc3ccccc3)n2)c1`, the Potency was “inactive”.
In the case of `O=C(NCCCc1ccccc1)C1CCc2nnc(-c3cccc(C(F)(F)F)c3)n21` (stereo unspecified), the Potency was “inactive”.
With `COc1cccc(-c2cc(C(=O)Nc3cccc(F)c3)c3cnn(C)c3n2)c1` the Potency was 44.7 µM (active).
In the case of `O=C(O)CN1CCNc2nc(CNc3ccc(F)cc3)n(Cc3ccccc3)c2C1=O`, the Potency was “inactive”.
In the case of `CS(=O)(=O)c1ccc(CN2CCC[C@H]2c2nc(-c3ccc(N4CCC(C(N)=O)CC4)nc3)no2)cc1`, the Potency was “inactive”.
For `CN1CCN(C(=O)c2ccc3c(c2)OCCO3)CC1=O`, the Potency was “inactive”.
With `O=C(Nc1ccccc1F)N1CCc2nnc(C3CC3)n2CC1` the Potency was “inactive”.
For `COCCN1Cc2cc(OC)ccc2N(CC(O)COc2ccc(OC)cc2)CCC1=O` (stereo unspecified), the Potency was “inactive”.
In the case of `CCN1C(=O)CCN(Cc2cnn(CC)c2C)CC12CCOCC2`, the Potency was “inactive”.
For `Cc1ccc(S(=O)(=O)N(C)CC2CCOCC2)cc1F`, the Potency was “inactive”.
In the case of `Cc1cc2cccc(-c3nc(C4CCOC4)nn3CC(=O)O)c2o1` (stereo unspecified), the Potency was “inactive”.
